# High-throughput results deposited in PubChem by Paczesny and Yang Labs, IUPUI and University of Michigan.
# The full list was thinned out, with hits kept by preference.
# ST2 IL33 inh = IL1RL1 inhibition | AlphaLISA ST2-Fc/biotin-IL-33 interaction, 1 h | 78,000 tested, 2.3% active | inhibition, % for hits at 17 µM | AID 1259354 | Q01638; in the data active = inhibition above about 30%
# Target sequence (Q01638 whole entry, looked up): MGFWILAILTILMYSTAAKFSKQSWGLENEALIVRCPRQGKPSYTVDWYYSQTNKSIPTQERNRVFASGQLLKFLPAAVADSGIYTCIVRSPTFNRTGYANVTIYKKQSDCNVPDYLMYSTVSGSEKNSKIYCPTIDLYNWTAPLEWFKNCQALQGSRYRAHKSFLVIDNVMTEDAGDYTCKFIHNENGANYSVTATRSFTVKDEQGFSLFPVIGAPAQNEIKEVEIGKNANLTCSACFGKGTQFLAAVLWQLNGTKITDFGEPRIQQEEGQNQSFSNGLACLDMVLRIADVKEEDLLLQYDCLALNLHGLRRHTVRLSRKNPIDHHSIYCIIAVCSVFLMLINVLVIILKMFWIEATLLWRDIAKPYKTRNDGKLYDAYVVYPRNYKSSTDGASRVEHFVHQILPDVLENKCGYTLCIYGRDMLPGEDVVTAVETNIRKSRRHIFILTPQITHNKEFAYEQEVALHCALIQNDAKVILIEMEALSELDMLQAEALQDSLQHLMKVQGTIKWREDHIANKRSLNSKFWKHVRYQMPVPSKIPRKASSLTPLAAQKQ
# Starred values were filed as active, the others as inactive; i = inactive.
SMILES,ST2 IL33 inh
COC(=O)c1cc2n(n1)CCCN(c1nccc(N3CCC(O)CC3)n1)C2,i
Cc1ccsc1[C@@H]1CCN(C(=O)c2coc3c2C(=O)CCC3)C[C@H]1O,32%*
O=C(O)c1ccc(S(=O)(=O)c2ccccc2)cc1,i
Cc1ccc(NC(=O)c2ccc(C)c(S(=O)(=O)Nc3ccccn3)c2)cc1,i
O=C(Nc1nn[nH]n1)c1cccs1,i
COc1ccc(Br)cc1C1C(C#N)=C(N)Oc2c1c(C)nn2-c1ccccc1 (configuration not stated),i
O=C(O)CN=C(NS(=O)(=O)c1ccccc1)c1ccc(F)cc1,i
COc1ccc(-c2nn(-c3ccccc3C)cc2CNC2CCOCC2)cc1F,i
O=C(NCc1cccs1)c1ccccc1Br,i
O=[N+]([O-])c1cccc2ccc(Nc3ccccn3)nc12,31%*
CC1=C(C(=O)Nc2ccccc2)C(c2ccccn2)n2nc(-c3ccccc3)nc2N1 (configuration not stated),i
CN(C)c1ccc(/C=C2/SC(=Nc3ccccc3Cl)NC2=O)cc1,39%*
Cc1ccc(C(=O)Nc2nc3ccc4sc(C)nc4c3s2)cc1,42%*
Cc1ccccc1NC1=C(N)C(=O)c2ccccc2C1=O,87%*
COc1ccc([N+](=O)[O-])cc1NC(=O)C(Cl)(Cl)Cl,i
Cc1ccc2[nH]c(=O)c(CN3CCOCC3)c(-c3ccccc3)c2c1,i
CC(NC(=O)c1cc2ccccc2o1)c1ccccc1 (configuration not stated),i
O=C(NCc1cccnc1)c1cc(=O)[nH]c2ccc(S(=O)(=O)N3CCCCCC3)cc12,i
O=C(c1cc(Cl)ccc1OC1CCN(C2CCCC2)CC1)N1CCSCC1,i
Cc1ccc(-c2csc(=Nc3ccccc3)n2CCCN(C)C)cc1,42%*
Cc1ncc(-c2c(-c3ccccc3)ncn2Cc2noc(C3CC3)n2)s1,i
COc1cc(OC)cc(C(=O)Nc2cccc(-c3nc4ncccc4o3)c2)c1,i
O=C(COc1ccccc1)Nc1c(-c2cccs2)nc2ccccn12,i
O=C(c1ccc(Cn2cnnn2)cc1)N1CCCC(Nc2ccc3c(c2)OCO3)C1 (configuration not stated),i
O=[N+]([O-])c1ccc(-c2nnc3ccc4ccccc4n23)cc1,i
SMILES,ST2 IL33 inh
COc1ccccc1OC1CCN(C(=O)c2ccc(-n3cc(NC(=O)c4ccoc4)cn3)cc2)CC1,i
N#Cc1ccc(Br)cc1/C=C/C(=O)O,80%*
CNC(=O)C(C)N(C)Cc1nc2ccccc2n1CC(C)C (configuration not stated),i
Cc1ccccc1-c1nc2cc(NC(=O)c3ccc4c(c3)OCCO4)ccc2o1,i
C=CCn1c2ccccc2c2nnc(SCC(=O)OCC)nc21,i
c1cncc(CNc2c3ccccc3nc3ccccc23)c1,i
NC(=O)c1cccc2[nH]c([C@H]3CCN(C4CCC4)C3)nc12,i
Cc1cc(Nc2ccccc2)nc(Nc2ccc(NC(=O)c3ccccc3Cl)cc2)n1,i
COc1ccc(/C=C2/SC(N3CCN(C)CC3)=NC2=O)cc1OC,i
COc1ccc(CCNc2oc(COc3cccc(C)c3)nc2C#N)cc1,30%*
Nc1cnc(-c2cccc3ccnn23)cn1,i
O=C(O)C[C@@H]1CCN(C(=O)c2ccccc2)C[C@@H]1CCN1CCN(c2cccc(C(F)(F)F)c2)CC1,i
Cc1nn(CCCC(=O)Nc2ccc(Br)cc2)c(C)c1[N+](=O)[O-],i
COc1cccc(OCCOc2ccc(/C=C3/C(=O)N(c4ccccc4)N=C3C)cc2OC)c1,43%*
C[C@@H]1O[C@@H](O[C@@H]2[C@@H](O)[C@H](C)O[C@@H](OCC3OC(Oc4c(-c5ccc(O)c(O)c5)oc5cc(O)cc(O)c5c4=O)C(O)C(O)C3O)[C@@H]2O)[C@H](O)[C@H](O)[C@H]1O (some centres not stated),i
O=[N+]([O-])c1ccccc1N1CCN(S(=O)(=O)c2ccc(Cl)c(Cl)c2)CC1,30%*
CC(C)c1noc([C@@H]2C[C@@H](O)CN2Cc2cc3ccccc3o2)n1,38%*
O=C(NC[C@H]1O[C@@H](CO)[C@@H](O)[C@H]1N1CCN(c2cccc(C(F)(F)F)c2)CC1)Nc1cccc(Cl)c1,i
CNC(=O)[C@@H]1C[C@@H](N)CN1C(=O)c1ccoc1COc1ccc(C)cc1,i
COCC(=O)N[C@H]1C[C@H]2C(=O)NC[C@@H](CCC(=O)N3CCN(c4ccccn4)CC3)N2C1,51%*
COc1cccc(N2CCC(N3CCCC(N4CCN(c5ccccc5C)CC4)C3)CC2)c1 (configuration not stated),i
CCc1ccc(S(=O)(=O)NCC(=O)O)cc1,i
COc1ccc(-c2noc([C@@H]3C[C@H](NC(=O)CCC(=O)O)CN3C)n2)cc1,30%*
O=C(Nc1ccccc1I)c1cc([N+](=O)[O-])ccc1Cl,i
CN1CCN(C(=O)CN2C(=O)S/C(=C/c3ccccc3)C2=O)CC1,i
SMILES,ST2 IL33 inh
Cc1noc(C)c1CN(C)Cc1cnc(N2CCOCC2)nc1,i
COc1ccc(CC(=O)N2CC[C@@H](CC(=O)O)[C@@H](CCN3CCN(c4cccc(C(F)(F)F)c4)CC3)C2)cc1,i
CC(=O)c1ccc(NC(=O)c2ccc3nc(-c4ccco4)c(-c4ccco4)nc3c2)cc1,40%*
COc1ccc(N(C)C(=O)CNS(=O)(=O)c2cccs2)cc1,i
COc1ccc(C2CCN(Cc3ccc(Sc4nncn4C)o3)c3ccccc3S2)cc1C (configuration not stated),31%*
CCC(=O)N1CCc2cc(Br)cc(S(=O)(=O)NCc3ccc(C)cc3)c21,i
CCOC(=O)N1CCN(C2CCCN(C(=O)c3ccc(COC)s3)C2)CC1 (configuration not stated),i
O=C1CC(c2cc(F)ccc2-n2cccn2)c2cc3cn[nH]c3cc2N1 (configuration not stated),i
COc1ccccc1/C=C1/SC(=Nc2ccccc2Cl)NC1=O,33%*
Cc1ccn2c(NC(=O)CC(C)C)c(-c3ccc(F)cc3)nc2c1,i
Cc1ccccc1Cn1cc(C(=O)N2CCCN(C3CCCCC3)CC2)nn1,i
O=C(c1ccccc1)N1CCCCC1,i
CN(C)[C@@H]1C[C@@H](C(=O)O)N(C/C=C/c2ccccc2)C1,i
COCCCNc1ncnc2c1cnn2-c1cccc(C)c1,i
CC(C)C(=O)NCC(=O)N1CCC2(CC1)c1ccccc1[C@@H](N)[C@@H]2O,i
Oc1ccc(N=Cc2nc(-c3ccccc3)oc2O)cc1,i
CS(=O)(=O)c1nnnn1-c1ccc2c(c1)OCO2,i
CN(Cc1ccccc1)C(=O)c1cccn2c(=O)c3sccc3nc12,i
O=C(CN1CCN(Cc2ccccc2Cl)S1(=O)=O)Nc1ccc(Cl)cc1F,i
O=C(C1CCOCC1)N1CCOC(CC(c2ccccc2)c2ccccc2)C1 (configuration not stated),i
CCCCc1ncc(-c2c(-c3ccccc3)ncn2Cc2ccncc2)[nH]1,i
COc1cc(C2=NS(=O)(=O)c3ccccc3N2)cc(OC)c1OC,i
CN(C)c1ccc(C(=O)Nc2ccccc2-c2nc3ccccc3s2)cc1,i
NC(=O)CC[C@H](N)C(=O)O,i
CCOc1cc(-c2ccc(O)cc2)cc(=O)c2c(C)oc(C)c12,i
CCCOC(=O)c1ccc(NS(=O)(=O)c2ccc(Br)s2)cc1,i
